Measurements from PubChem BioAssay (Tox21).
Values joined by “and” are separate entries in the source; they are usually repeats but may differ in a detail not shown here. Equal entries are not always repeated. Results filed as inconclusive are left out. A call without a number means that no potency is given here. The source holds several records for some structures; these can differ, active in one and inactive in another. Active and inactive are the calls of the source. Unless noted, calls follow the shape of the dose curve; as a rule, active = well fitted curve in the direction sought with a large enough effect in the repeat runs; inconclusive = weak or mixed curves; inactive = no such curve, though single readings can be large; an effect the other way counts as inactive or inconclusive.

Experiments:
[1] = Human pregnane X receptor (PXR) small molecule agonists, qHTS cell viability counter screen (AID 1346977); also: nearly all actives have a fitted effect of over 50% in size; also: potency is read from the fitted curve at half-maximal effect
Summary of the method: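 PXR-Luc HepG2 cells in medium with 5% charcoal-stripped FBS were pre-incubated 5hr, then exposed to compounds for 24hr at 37C. Viability was read in the same wells by CellTiter-Fluor fluorescence, reagent added after 23hr with a 1hr incubation.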

[2] = Caspase-3/7 induction in HepG2 cells by small molecules, qHTS assay (AID 1346978); also: nearly all actives have a fitted effect of over 15% in size; also: potency is read from the fitted curve at half-maximal effect
Summary of the method: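 Caspase-3/7 induction was measured by Caspase-Glo 3/7 luminescence (30 min, room temperature) after a 17 hr compound exposure of wild-type HepG2 cells seeded at 2,000 per well and pre-incubated 5 hr.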

[3] = Caspase-3/7 induction in CHO-K1 cells by small molecules, qHTS cell viability counter screen (AID 1346979); also: nearly all actives have a fitted effect of over 35% in size; also: potency is read from the fitted curve at half-maximal effect
Summary of the method: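 Wild-type CHO-K1 cells were seeded at 1,500 per well, rested 5hr at 37 C, then exposed to compounds in DMSO. After 16hr, CellTiter-Fluor reagent was added and fluorescence read 1hr later as the viability measure.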

[4] = Caspase-3/7 induction in CHO-K1 cells by small molecules, qHTS assay (AID 1346980); also: nearly all actives have a fitted effect of over 15% in size
Summary of the method: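 Luminescent Caspase-Glo 3/7 read (30min, room temperature) quantified apoptosis induction. Cells were wild-type CHO-K1, treated with compound for 17hr at 37 C and 5% CO2.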

[5] = Caspase-3/7 induction in HepG2 cells by small molecules, qHTS cell viability counter screen (AID 1346981); also: nearly all actives have a fitted effect of over 30% in size; also: potency is read from the fitted curve at half-maximal effect
Summary of the method: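 Multiplexed with the caspase-3/7 assay: HepG2 cells, 16 hr compound treatment, CellTiter-Fluor viability detection by fluorescence.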

[6] = target: Nuclear receptor subfamily 1 group I member 2 (Homo sapiens) (UniProt O75469); experiment: Human pregnane X receptor (PXR) small molecule agonists, qHTS assay (AID 1346982); also: nearly all actives have a fitted effect of over 35% in size; also: potency is read from the fitted curve at half-maximal effect
Nuclear receptor subfamily 1 group I member 2 (Homo sapiens), sequence (O75469 whole entry, looked up): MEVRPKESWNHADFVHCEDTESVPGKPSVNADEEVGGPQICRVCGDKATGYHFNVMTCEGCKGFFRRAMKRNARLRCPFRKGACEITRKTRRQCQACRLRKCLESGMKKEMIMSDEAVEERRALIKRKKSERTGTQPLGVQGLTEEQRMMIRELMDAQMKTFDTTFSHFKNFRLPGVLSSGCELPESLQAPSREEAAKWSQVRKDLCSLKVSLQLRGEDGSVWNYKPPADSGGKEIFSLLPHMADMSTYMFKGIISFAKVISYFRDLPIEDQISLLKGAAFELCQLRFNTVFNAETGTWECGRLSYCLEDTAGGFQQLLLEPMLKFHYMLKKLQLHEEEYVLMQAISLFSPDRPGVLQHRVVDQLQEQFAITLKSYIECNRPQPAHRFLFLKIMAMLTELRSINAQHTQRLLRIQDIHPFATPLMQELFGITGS
Summary of the method: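 We seeded PXR-Luc HepG2 cells in assay medium containing 5% charcoal-stripped FBS, added compounds 5 hr later, incubated 24 hr, and read luminescence with ONE-Glo reagent.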

[7] = target: Nuclear receptor subfamily 1 group I member 2 (Rattus norvegicus) (UniProt Q9R1A7); experiment: Rat pregnane X receptor (rPXR) activation by small molecules, qHTS assay (AID 1346983); settings: rPXR luciferase reporter cells, One-Glo luminescence, 24 h; stronger effect = higher value; also: nearly all actives have a fitted effect of over 20% in size
Nuclear receptor subfamily 1 group I member 2 (Rattus norvegicus), sequence (Q9R1A7 whole entry, looked up): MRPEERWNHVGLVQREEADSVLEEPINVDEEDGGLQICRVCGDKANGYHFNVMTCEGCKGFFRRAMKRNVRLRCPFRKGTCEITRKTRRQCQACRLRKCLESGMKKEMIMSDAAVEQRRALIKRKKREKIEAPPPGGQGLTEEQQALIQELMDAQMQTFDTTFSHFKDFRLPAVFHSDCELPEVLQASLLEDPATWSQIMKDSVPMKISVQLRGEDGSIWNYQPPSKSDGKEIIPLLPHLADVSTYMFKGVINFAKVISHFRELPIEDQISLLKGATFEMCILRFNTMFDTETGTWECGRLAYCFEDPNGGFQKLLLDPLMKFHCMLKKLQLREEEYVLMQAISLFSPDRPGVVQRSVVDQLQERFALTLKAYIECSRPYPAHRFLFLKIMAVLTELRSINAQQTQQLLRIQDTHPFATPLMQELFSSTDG
Summary of the method: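 Luminescent readout (One-Glo luciferase, 30 min room temperature) followed 24 hr compound treatment at 37 C of rPXR cells plated 2,000 per well and preincubated 5hr; qHTS format with compounds delivered in DMSO.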

[8] = target: Nuclear receptor subfamily 1 group I member 2 (Homo sapiens) (UniProt O75469); experiment: CYP3A4 induction through human pregnane X receptor (PXR) by small molecules, qHTS assay (AID 1346984); also: nearly all actives have a fitted effect of over 40% in size
Summary of the method: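 qHTS, concentration-response format: HepG2 DPX-2 line, PXR/CYP3A4-luc. Exposure 24 h, 37C. Substrate Luciferin-IPA 3uM final, 3 h. Detection One-Glo, 30 min RT.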

[9] = target: Nuclear receptor subfamily 1 group I member 2 (Homo sapiens) (UniProt O75469); experiment: Human pregnane X receptor (PXR) activation by small molecules, qHTS assay (AID 1346985); also: nearly all actives have a fitted effect of over 40% in size; also: potency is read from the fitted curve at half-maximal effect
Summary of the method: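 DPX-2 cells (HepG2 co-transfected with a PXR response element and a CYP3A4-promoter luciferase construct) were seeded at 2,000 per well, rested 5 hr at 37C, then exposed to DMSO-dissolved compounds for 24 hr. Activation was read as luciferase luminescence.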

[10] = target: Acetylcholinesterase (Homo sapiens) (UniProt P22303); experiment: Acetylcholinesterase (AChE) small molecule antagonists: enzyme-based qHTS assay (AID 1347397; calls by dose curve; also: nearly all actives have a fitted effect of over 55% in size); settings: Potency: AChE enzyme activity inhibition
Acetylcholinesterase (Homo sapiens), sequence (P22303 whole entry, looked up): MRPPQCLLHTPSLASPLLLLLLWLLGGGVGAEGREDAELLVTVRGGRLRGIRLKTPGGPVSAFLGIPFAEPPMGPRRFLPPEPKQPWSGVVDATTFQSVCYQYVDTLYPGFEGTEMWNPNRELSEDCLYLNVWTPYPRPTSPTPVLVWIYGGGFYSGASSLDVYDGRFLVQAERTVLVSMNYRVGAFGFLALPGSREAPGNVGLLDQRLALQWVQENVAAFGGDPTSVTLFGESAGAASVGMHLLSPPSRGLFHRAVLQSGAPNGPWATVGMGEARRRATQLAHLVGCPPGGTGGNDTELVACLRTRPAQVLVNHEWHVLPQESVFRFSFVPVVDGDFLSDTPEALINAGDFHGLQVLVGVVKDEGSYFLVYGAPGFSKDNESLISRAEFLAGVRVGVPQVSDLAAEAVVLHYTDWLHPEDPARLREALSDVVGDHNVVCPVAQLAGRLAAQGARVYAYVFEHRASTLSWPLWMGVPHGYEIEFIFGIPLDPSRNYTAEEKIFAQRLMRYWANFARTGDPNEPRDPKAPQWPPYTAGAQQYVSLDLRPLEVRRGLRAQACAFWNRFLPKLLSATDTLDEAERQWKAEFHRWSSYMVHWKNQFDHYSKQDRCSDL
Summary of the method: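 Absorbance-based detection of thiocholine with DTNB served as the read-out. Recombinant human AChE was exposed to compound for 30 min at RT before a 10 min RT incubation with acetylthiocholine.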

Structure (SMILES) | Potency [1] | Potency [2] | Potency [3] | Potency [4] | Potency [5] | Potency [6] | max activation [7] | outcome [8] | Potency [9] | Potency [10]
O=C(O)c1ccccc1O | inactive | inactive | inactive | inactive | inactive | – | – | – | – | –
O=C(O)CC(O)(CC(=O)O)C(=O)O | inactive | inactive | inactive | inactive | inactive | – | – | – | – | –
COP(=O)(OC)C(O)C(Cl)(Cl)Cl (stereo unspecified) | inactive | inactive | inactive | inactive | inactive | – | – | – | – | –
O=c1[nH]c(=O)n(Cl)c(=O)n1Cl | inactive | inactive | inactive | inactive | inactive | inactive | 0.0078% (inactive) | inactive | inactive | inactive
C1CCC(NC2CCCCC2)CC1 | inactive | inactive | inactive | inactive | inactive | inactive | -0.555% (inactive) | inactive | inactive | inactive
Oc1ccccc1-c1ccccc1 | inactive | inactive | inactive | inactive | inactive | inactive and 31.4 µM (active) | -1.27% (inactive) | inactive | inactive | inactive
N#CS | inactive | inactive | inactive | inactive | inactive | – | – | – | – | –
CCCCn1cc[n+](C)c1C | inactive | inactive | inactive | inactive | inactive | inactive | – | – | – | –
O=C(O)C(Cl)(Cl)Cl | inactive | inactive | inactive | inactive | inactive | inactive | -1.14% (inactive) | inactive | inactive | inactive
CC(=O)O | inactive | inactive | inactive | inactive | inactive | – | – | – | – | –
CCCC[N+]1(C)CCCC1 | inactive | inactive | inactive | inactive | inactive | inactive | – | – | – | –
Nc1ccccc1 | inactive | inactive | inactive | inactive | inactive | inactive | – | – | – | –
O=C(O)C(Cl)Cl | inactive | inactive | inactive | inactive | inactive | inactive | -1.74% (inactive) | inactive | inactive | inactive
CCC[N+]1(C)CCCC1 | inactive | inactive | inactive | inactive | inactive | inactive | – | – | – | –
OCCOc1ccccc1 | inactive | inactive | inactive | inactive | inactive | inactive | -2.05% (inactive) | inactive | inactive | inactive
CN(C)[C@@H]1C(=O)C(C(N)=O)=C(O)[C@@]2(O)C(=O)C3=C(O)c4c(O)cccc4[C@@](C)(O)[C@H]3[C@H](O)[C@@H]12 | inactive | inactive | inactive | inactive | inactive | inactive | -4.55% (inactive) and -1.55% (inactive) | inactive | inactive | –

Structure (SMILES) | Potency [1] | Potency [2] | Potency [3] | Potency [4] | Potency [5] | Potency [6] | max activation [7] | outcome [8] | Potency [9] | Potency [10]
O=S(=O)(O)O | inactive | inactive | inactive | inactive | inactive | – | – | – | – | –
CCNc1nc(Cl)nc(NCC)n1 | inactive | inactive | inactive | inactive | inactive | inactive | -2% (inactive) | inactive | inactive | inactive
Cc1cc(Cl)ccc1N | inactive | inactive | inactive | inactive | inactive | inactive | – | – | – | –
CC(=O)[O][Hg][c]1ccccc1 | 2.24 µM (active) and 3.06 µM (active) and 4.73 µM (active) | inactive | 762 nM (active) and 1.09 µM (active) and 1.88 µM (active) | inactive | 5.4 µM (active) and 5.45 µM (active) and 11.9 µM (active) | inactive | -23.3% (inactive) | inactive | 10 µM (active) | inactive
C[C@]12CCC(=O)C=C1CC[C@@H]1[C@@H]2CC[C@]2(C)C(=O)CC[C@@H]12 | inactive | inactive | 23.9 µM (active) and inactive | inactive | inactive | 53.5 µM (active) and inactive | -1.07% (inactive) | inactive | inactive | inactive
CCCC[n+]1cccc(C)c1 | inactive | inactive | inactive | inactive | inactive | inactive | – | – | – | –
O=[N+]([O-])O | inactive | inactive | inactive | inactive | inactive | – | – | – | – | –
CCCCCCCCn1cc[n+](C)c1 | 9.68 µM (active) and 7.76 µM (active) and 8.72 µM (active) | inactive | 54.1 µM (active) and 49 µM (active) and 55 µM (active) | inactive | inactive | 13.6 µM (active) and 21.7 µM (active) and 17.4 µM (active) | – | – | – | –
CCCC[n+]1ccccc1C | inactive | inactive | inactive | inactive | inactive | inactive | – | – | – | –
CCCC[n+]1ccc(C)cc1 | inactive and 6.12 µM (active) | inactive and 54.2 µM (active) | inactive and 54.2 µM (active) | inactive | inactive and 19.4 µM (active) | inactive and 5.45 µM (active) | – | – | – | –
CCCC[n+]1ccccc1 | inactive | inactive | inactive | inactive | inactive | inactive | – | – | – | –
COc1ccccc1N | inactive | inactive | inactive | inactive | inactive | inactive | – | – | – | –
COP(=O)(OC)OC=C(Cl)Cl | inactive | inactive | inactive | inactive | inactive | inactive | 0.647% (inactive) | inactive | inactive | inactive
COc1ccc(N)cc1 | inactive | inactive | inactive | inactive | inactive | 60.6 µM (active) | – | – | – | –
CCCCn1cc[n+](C)c1 | inactive | inactive | inactive | inactive | inactive | – | – | – | – | –
